Measurements from PubChem BioAssay (NCI).
This is part of a sample that, as a whole, favours compounds with a hit. Of some 83,000 tested, about 20% had one in any assay.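 Activity criterion: percent growth below 10, measured after cells in 96-well plates were exposed to a single compound concentration for 48 hours.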 A number with no mark means an inactive call. The source made the active and inactive calls.

tested on: HL-60(TB) leukemia; experiment: NCI-60 one-dose screen, 48 h (100 = growth as untreated, 0 = no growth, -100 = all killed); conditions: 10 µM unless noted

SMILES	growth
CCCCCCCCCCn1cc[n+](C)c1	51.9%
O=C1NC(=S)NC(=O)C1=Cc1cn(Cc2ccccn2)c2ccccc12	32.5%
CN(C)c1ccc(/C=C\c2cccc[n+]2C)cc1	27.2%
C=C(C)[C@@H]1CC[C@]2(C)[C@H](CC[C@@H]3[C@H]4[C@H]5OC[C@@]4(CCC5(C)C)CC[C@]32C)[C@@]1(C)CCCN	-4.66% (active)
CCOC(=O)c1ccc2c(c1)nc(-c1ccc(OCc3ccccc3)c(OC)c1)n2-c1cc(C(C)(C)C)[nH]n1	81.6%
O=C(CNC(=O)c1cccc2ccccc12)Nc1ccccc1Oc1ccccc1	7.14% (active)
Cc1ccccc1[P+](Cc1ccccc1)(c1ccccc1)c1ccccc1	-26.9% (active)
COc1ccc(Cn2cc3c(c2-c2cc(OC)c(OC)c(OC)c2)CCc2cnoc2-3)cc1	0.149% (active)
CCCCCCCCNC(=O)C(C)C	99.7%
O=C(/C=C\c1ccco1)/C=C/c1ccco1	106%
CC12CCC3C4(C)COC(c5ccco5)OC4CCC3(C)C1CC(C1=CCOC1=O)O2 (stereo not given)	98.3%
CCCCOC(=O)c1ccccc1O	93.2%
COC(=O)Nc1ccc(-c2nc(-c3cccc(OC)c3)c(-c3ccnc(Br)c3)[nH]2)cc1	44.2%
COC1=C(C)C(=O)c2c(c(CCCl)c3n2CCC3O)C1=O (stereo not given)	50.3%
C/C(=N\NC(=S)N1CCCCC1)c1ccccn1	-21.6% (active)
COc1ccc(Cc2nc(C#N)c(N3CCN(c4ccc(F)cc4)CC3)o2)cc1	79.2%
Cc1cc(Cl)nc(N2CCN(CCNc3ccnc4cc(Cl)ccc34)CC2)n1	27.8%
O=C(COc1ccc(/C=C2\Oc3ccc4ccccc4c3C2=O)cc1)c1ccc([N+](=O)[O-])cc1	75.9%
COc1ccc(CNc2c3ccccc3nc3ccccc23)cc1OC	12.7%
N#Cc1c[nH]n2ccnc12	123%

SMILES	growth
CS(=O)(=O)Nc1cc(-c2ccc3ncnc(Nc4ccc5c(cnn5Cc5ccncc5)c4)c3c2)cnc1Cl	15.4%
CCN1CCN(CC(=O)Nc2ccc(-c3cn4c(n3)sc3cc(Oc5ccnc(C(=O)NC)c5)ccc34)cc2)CC1	-35.4% (active)
CC(=O)Nc1c(Cl)cc(Cl)c2c1Cc1cc([N+](=O)[O-])ccc1-2	89.8%
CC(C)(C)n1cc(-c2ccnc(NCCNS(=O)(=O)c3ccccc3)c2)c(-c2cccc(O)c2)n1	45%
NNC(=S)N1N=C(c2cc3ccccc3o2)CC1c1c[nH]c2ccccc12 (stereo not given)	21.7%
CC1(C)CN(CCNc2nccc(-c3c(-c4cccc(O)c4)nc4sccn34)n2)S(=O)(=O)N1	82.5%
Cn1cc(-c2csc(-c3c[nH]c4ccc(F)cc34)n2)c2cccnc21	24.5%
CCCCCCCCCCOC(c1ccccc1)c1ccccc1	81.4%
Fc1ccccc1CSc1ncnc2nc[nH]c12	90.4%
COc1cccc2c1C(=O)c1c(O)c3c(c(O)c1C2=O)C[C@@](O)(C(=O)COC(=O)c1ccccc1)C[C@@H]3OC1CC(N)C(O)C(C)O1 (stereo not given in full)	-74.8% (active)
Cc1nc2sc(C(=O)Nc3ccccc3)c(N)c2cc1C(C)O (stereo not given)	-2.23% (active)
FC1(F)CCN(Cc2c[nH]c3cc(Cl)ccc23)C[C@H]1CCc1ccccc1	62.1%
CC(=O)Oc1ccc(N2C(=O)C(Cl)=C(Nc3cccc(C(F)(F)F)c3)C2=O)cc1	96.5%
Cn1nc(-c2ccc(Cl)cc2)nc2c(=O)n(C)c(=O)nc1-2	-43.2% (active)
O=C(c1ccc(Br)cc1)C(Br)C(c1ccc(Cl)cc1)C(c1ccccc1)[N+](=O)[O-] (stereo not given)	99.3%
COc1ccc(/C=C2\Oc3cc(OCCN4CCCC4)ccc3C2=O)c(OC)c1	75.6%
COc1ccc2oc(=O)cc(-c3nc4ccc(N)cc4[nH]3)c2c1	101%
NCCOc1ncccc1/C=C1\C2C=CC=CC2C2C=CC(F)=CC12 (stereo not given)	-24.3% (active)
CS(=O)(=O)c1ccc(Nc2nc(N[C@H]3CCCC[C@H]3N)nc3cc[nH]c(=O)c23)cc1	-16.9% (active)
CCN(CC)CC(=O)N(CC)c1ccc(C)c(Cl)c1	71.7%
